From PubChem BioAssay (EPA / NIEHS) come the findings set out here.

As usually defined, the AC50 is the concentration at which the activity in the assay is half-maximal.

Read-out in test [1]: Tissue Factor, F3 (gene 2152)
In words: BSK_CASM3C_TissueFactor: BioMAP Diversity Plus: CASM3C Assay for Tissue Factor Biomarker Activity (AID 2283052).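 Note: cell surface tissue factor protein level read by ELISA.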 The note with it: primary human coronary artery smooth muscle cells; actives raise or lower the signal.

Read-out in test [2]: Interferon-gamma inducible Protein 10 (IP10), CXCL10 (gene 3627)
In words: BSK_hDFCGF_IP10: BioMAP Diversity Plus: hDFCGF Assay for Interferon-gamma inducible Protein 10 (IP10) Biomarker Activity (AID 2283053). The note with it: primary human foreskin fibroblasts; actives raise or lower the signal. The method, boiled down:
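Primary foreskin fibroblasts, human; 24 h compound exposure; IP-10 by ELISA; bidirectional fit vs DMSO.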

Read-out in test [3]: Urokinase-type plasminogen activator receptor (uPAR), PLAUR (gene 5329)
In words: BSK_CASM3C_uPAR: BioMAP Diversity Plus: CASM3C Assay for Urokinase-type plasminogen activator receptor (uPAR) Biomarker Activity (AID 2283054).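 Note: cell-surface uPAR protein level quantified by ELISA.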 The note with it: primary human coronary artery smooth muscle cells; actives raise or lower the signal.

Read-out in test [4]: Vascular cell adhesion molecule 1 (VCAM1), VCAM1 (gene 7412)
Description: BSK_CASM3C_VCAM1: BioMAP Diversity Plus: CASM3C Assay for Vascular cell adhesion molecule 1 (VCAM1) Biomarker Activity (AID 2283055).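 Note: VCAM-1 protein level quantified by ELISA on the cells.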 The note with it: primary human coronary artery smooth muscle cells; actives raise or lower the signal.

Read-out in test [5]: Collagen III, COL3A1 (gene 1281)
Description: BSK_hDFCGF_CollagenIII: BioMAP Diversity Plus: hDFCGF Assay for Collagen III Biomarker Activity (AID 2283056). The note with it: primary human foreskin fibroblasts; actives raise or lower the signal. The method, boiled down: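 hDFCGF primary human dermal fibroblasts; 24 h chemical exposure; collagen III by ELISA; bidirectional curve fit vs DMSO baseline (gain or loss of signal).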

Read-out in test [6]: Epidermal growth factor receptor (EGFR), EGFR (gene 1956)
In words: BSK_hDFCGF_EGFR: BioMAP Diversity Plus: hDFCGF Assay for Epidermal growth factor receptor (EGFR) Biomarker Activity (AID 2283057). The note with it: primary human foreskin fibroblasts; actives raise or lower the signal. In a few lines: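 hDFCGF system, primary human foreskin fibroblasts; compound 24 h; EGFR measured by ELISA; DMSO = negative control/baseline; bidirectional fitting.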

A short description of test [7]: BSK_hDFCGF_Proliferation: Cell Proliferation Assessment in the BioMAP Diversity Plus: hDFCGF Assay (AID 2283059).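 Note: curves fitted for both rise and fall of signal versus DMSO baseline.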 The note with it: primary human foreskin fibroblasts. In a few lines:
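Total protein read at 560 nm after 0.1% SRB staining of TCA-fixed human skin fibroblasts, […]. Activity is fitted in both directions relative to DMSO as baseline.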

Read-out in test [8]: Macrophage colony-stimulating factor (MCSF), CSF1 (gene 1435)
Description: BSK_hDFCGF_MCSF: BioMAP Diversity Plus: hDFCGF Assay for Macrophage colony-stimulating factor (MCSF) Biomarker Activity (AID 2283060). The note with it: primary human foreskin fibroblasts; actives raise or lower the signal. In a few lines:
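ELISA read-out of M-CSF in human dermal foreskin fibroblast cultures, 24 h after chemical dosing; gain or loss of signal fitted bidirectionally relative to DMSO baseline.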

Test [9] can be described thus: BSK_hDFCGF_SRB: Viability Assessment in the BioMAP Diversity Plus: hDFCGF Assay (AID 2283061).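 Note: cells exposed to compound for 24 h before the read.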 The note with it: primary human foreskin fibroblasts. The method, boiled down: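 Primary human foreskin fibroblasts; 24 h post-dose; fixed 10% TCA, stained 0.1% SRB, A560 read; total protein as overt cytotoxicity measure; curves fit bidirectionally vs DMSO control.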
Read-out in test [10]: TIMP metallopeptidase inhibitor 1 (TIMP1), TIMP1 (gene 7076)
In words: BSK_hDFCGF_TIMP1: BioMAP Diversity Plus: hDFCGF Assay for TIMP metallopeptidase inhibitor 1 (TIMP1) Biomarker Activity (AID 2283062). The note with it: primary human foreskin fibroblasts; actives raise or lower the signal. The method, boiled down: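 ELISA readout of TIMP-1 from human dermal foreskin fibroblast cultures 24 h post-dosing. Curves were fitted in both directions against DMSO baseline, with SRB total-protein staining in parallel cultures as a cytotoxicity check.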

Read-out in test [11]: Monokine induced gamma interferon (MIG), CXCL9 (gene 4283)
In words: BSK_hDFCGF_MIG: BioMAP Diversity Plus: hDFCGF Assay for Monokine induced gamma interferon (MIG) Biomarker Activity (AID 2283063). The note with it: primary human foreskin fibroblasts; actives raise or lower the signal. The method, boiled down:
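Fibroblasts (human foreskin, primary) dosed, 24 h, MIG by ELISA; fit bidirectional vs DMSO.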

Read-out in test [12]: Matrix Metallopeptidase 1 (MMP1), MMP1 (gene 4312)
Description: BSK_hDFCGF_MMP1: BioMAP Diversity Plus: hDFCGF Assay for Matrix Metallopeptidase 1 (MMP1) Biomarker Activity (AID 2283064). The note with it: primary human foreskin fibroblasts; actives raise or lower the signal. The method, boiled down:
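hDFCGF primary fibroblasts (human foreskin); chemical added; 24 h; MMP1 by ELISA; bidirectional fit vs DMSO.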

Read-out in test [13]: Vascular cell adhesion molecule 1 (VCAM1), VCAM1 (gene 7412)
Description: BSK_hDFCGF_VCAM1: BioMAP Diversity Plus: hDFCGF Assay for Vascular cell adhesion molecule 1 (VCAM1) Biomarker Activity (AID 2283065). The note with it: primary human foreskin fibroblasts; actives raise or lower the signal. The method, boiled down:
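ELISA read-out of VCAM-1 on human skin fibroblasts, 24 h post-dose; gain or loss of signal fitted bidirectionally against DMSO baseline.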

Read-out in test [14]: Plasminogen activator inhibitor-1 (PAI1), SERPINE1 (gene 5054)
In words: BSK_hDFCGF_PAI1: BioMAP Diversity Plus: hDFCGF Assay for Plasminogen activator inhibitor-1 (PAI1) Biomarker Activity (AID 2283066). The note with it: primary human foreskin fibroblasts; actives raise or lower the signal. The method, boiled down:
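Primary dermal fibroblasts (human foreskin), hDFCGF system; compound 24 h; PAI-1 by ELISA; bidirectional fit vs DMSO control.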

Read-out in test [15]: Intercellular Adhesion Molecule 1 (ICAM1), ICAM1 (gene 3383)
Description: BSK_KF3CT_ICAM1: BioMAP Diversity Plus: KF3CT Assay for Intercellular Adhesion Molecule 1 (ICAM1) Biomarker Activity (AID 2283067). The note with it: primary human keratinocytes with fibroblasts; actives raise or lower the signal. The method, boiled down:
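ELISA readout of ICAM-1; KF3CT human skin co-culture (keratinocytes + foreskin fibroblasts), 24 h post-dose; gain/loss fit vs DMSO baseline.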

Read-out in test [16]: Interferon-gamma inducible Protein 10 (IP10), CXCL10 (gene 3627)
In words: BSK_KF3CT_IP10: BioMAP Diversity Plus: KF3CT Assay for Interferon-gamma inducible Protein 10 (IP10) Biomarker Activity (AID 2283068). The note with it: primary human keratinocytes with fibroblasts; actives raise or lower the signal. The method, boiled down:
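Human keratinocyte plus foreskin fibroblast primary co-culture exposed to test chemical for 24 h; IP-10 measured by ELISA. Concentration-response fitted bidirectionally against DMSO control as baseline.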

Test [17] can be described thus: BSK_KF3CT_SRB: Viability Assessment in the BioMAP Diversity Plus: KF3CT Assay (AID 2283069).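 Note: total protein by sulforhodamine B staining as a cytotoxicity measure; read 24 h after compound addition.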 The note with it: primary human keratinocytes with fibroblasts. In a few lines:
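Keratinocytes co-cultured with foreskin fibroblasts (human primary); chemical added, 24 h; fix 10% TCA, stain 0.1% SRB, A560. Bidirectional fit vs DMSO.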

Read-out in test [18]: Interleukin-1 alpha (IL1a), IL1A (gene 3552)
In words: BSK_KF3CT_IL1a: BioMAP Diversity Plus: KF3CT Assay for Interleukin-1 alpha (IL1a) Biomarker Activity (AID 2283070). The note with it: primary human keratinocytes with fibroblasts; actives raise or lower the signal. In a few lines:
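Chemicals were dosed onto co-cultured human keratinocytes and foreskin fibroblasts, IL-1a was quantified by ELISA at 24 h, and activity was fitted in both directions relative to DMSO controls.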

Read-out in test [19]: TIMP metallopeptidase inhibitor 2 (TIMP2), TIMP2 (gene 7077)
Description: BSK_KF3CT_TIMP2: BioMAP Diversity Plus: KF3CT Assay for TIMP metallopeptidase inhibitor 2 (TIMP2) Biomarker Activity (AID 2283071). The note with it: primary human keratinocytes with fibroblasts; actives raise or lower the signal. In a few lines: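 Cells: human keratinocytes co-cultured with foreskin fibroblasts. Treat with chemical, 24 h. Measure TIMP-2 by ELISA; fit curves bidirectionally vs DMSO baseline.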

The source made the active and inactive calls. Rule for the calls: active = hit-call score of the fitted dose curve at least 0.9, where 1 is the maximum; inactive = score below 0.9.

For `CN=C=S`, the outcome in [1], in [3], in test [4], in [5], in [7] and in test [8] was inactive. Moreover, the outcome in test [9], in [10], in [11], in test [12], in [13] and in test [14] was inactive. Besides, the result in test [15], in [16], in [17], in [18] and in test [19] was inactive. Moreover, the AC50 is 16.6 µM (active) in [2] and 5.42 µM (active) in test [6].

For `Cc1nc(N(C)C)nc(OC(=O)N(C)C)c1C`, the result in test [1], in test [2], in [3], in [4], in test [5] and in test [6] was inactive. In addition, the outcome in [7], in [8], in test [10], in test [11], in test [12] and in test [13] was inactive. The outcome in [14], in [15], in [16], in test [17], in test [18] and in test [19] was inactive. Also, the AC50 in [9] is 29.8 µM (active).

With `Cc1c(COC(=O)[C@@H]2[C@H](/C=C(\Cl)C(F)(F)F)C2(C)C)cccc1-c1ccccc1`, the outcome in [1], in test [2], in [3], in [4], in test [5] and in test [6] was inactive. The result in test [9], in test [10], in test [11], in test [13], in [14] and in test [15] was inactive. In addition, the outcome in test [16], in test [17], in test [18] and in test [19] was inactive. Also, the AC50 in test [7] is 16.9 µM (active); in test [8], 3.97 µM (active); in [12] it was 3.23 µM (active).

On to `C=C(C)CN(CC)c1c([N+](=O)[O-])cc(C(F)(F)F)cc1[N+](=O)[O-]`, for which the outcome in [1], in test [3], in test [4], in test [5], in test [6] and in test [8] was inactive. In addition, the outcome in test [9], in test [10], in test [11], in [13], in test [14] and in test [15] was inactive. For the same compound, the result in [17], in test [18] and in test [19] was inactive. In addition, the AC50 was 20 µM (active) in [2], 19.5 µM (active) in test [7], 3.92 µM (active) in [12] and 14.9 µM (active) in test [16].

As to `CCNC(=O)NC(=O)C(C#N)=NOC`, the outcome in test [1], in [2], in [3], in test [4], in [5] and in test [6] was inactive. Moreover, the outcome in test [7], in test [8], in [9], in test [10], in test [11] and in test [12] was inactive. Also, the result in [13], in test [14], in test [15], in [16], in [17] and in [18] was inactive. Moreover, the result in test [19] was inactive.
